Consider 61 compounds from ChEMBL document CHEMBL3988442, “University of Dundee, Small-Polar-MMV Screening Library” (2021).

Screen size: about 53,000 compounds; about 900 (1.7%) showed an effect of 50% or more. Shown is part of a subset that was picked to be rich in strong results.

This experiment relates to Mycobacterium tuberculosis. As to the kind of experiment: Cornell - Phenotypic assay to identify agents that inhibit growth of Mycobacterium tuberculosis. Type of experiment: functional. Also noted: scale not given: direction of the effect not stated beside the values. As to conditions: 10 mM as filed; unlikely as a test dose.
Turning to `CCC(=O)NC(Cc1cc(N(C)C)nc(C2CC2)n1)c1ccccc1` (stereo unspecified), the “Percent Effect” value stood at 47.48%. To `FC(F)(F)c1cc(C2CCCN(c3cnccn3)C2)n2ccnc2n1` (stereo unspecified) belongs 5.193%. As to `c1ccc(-c2nnc(CN3C[C@@H]4CC[C@H](C3)N(CC3CCC3)C4)o2)cc1`, the “Percent Effect” value came to 34.96%.

Turning to `CC1=C(C#N)C(=O)NC(=O)/C1=C\c1c(C)nn(-c2ccc(C)cc2)c1O`, the “Percent Effect” value came out at 24.62%. Turning to `CCOC(=O)[C@H]1CNC[C@H]1C(=O)OCC.Cl`, the “Percent Effect” value was determined as 36.02%. `CC(C)Cc1cc(NC(=O)c2ccccc2F)n(C)n1`: the “Percent Effect” value worked out at 11%. Turning to `O=C(O)C1CCCN1c1nc(-c2ccc(Cl)cc2)cc(C(F)(F)F)n1` (stereo unspecified), the “Percent Effect” value amounted to 38.69%. To `O=C(CCn1cc(Cl)cn1)N1CCN(CC2CC2)[C@@H]2CS(=O)(=O)C[C@@H]21` belongs -27.81%; to `Cc1cc(CN(C)C(=O)CN2CCCCCC2=O)no1`, 6.807%. To `COc1cc(C(=O)NS(=O)(=O)c2ccc(C#N)cc2)ccc1C` belongs -19.49%. For the compound `Cc1ccccc1OC1CCN(CC(=O)Nc2c(C)nn(C)c2C)CC1`, the “Percent Effect” value is recorded as 59.98%. The same measure for `COCCNC(=O)c1sc2ccccc2c1C1CCC(CN)CC1.Cl` (stereo unspecified): -3.556%. To `COCCN1CC(C(=O)Nc2ccc3c(c2)CCC(=O)N3C)CC1=O` (stereo unspecified) belongs -14.74%; to `Cc1cc(=O)n(CC(=O)Nc2ccc(Cl)cc2)nc1C`, 13.93%. As for `O=C(Nc1ccccn1)c1csc(NC2CCCC2)n1`, the “Percent Effect” value came out at 105.8%. To `O=S(=O)(Cc1ccccc1Cl)N1CCC2(CC1)OCCS2` belongs 47.83%. For the compound `Cc1c(Br)c(C(F)F)nn1C(C)C(=O)O` (stereo unspecified), the “Percent Effect” value is recorded as 18.88%.

For the compound `O=C(c1ccncc1)N1CCCC(C2=Nc3ccccc3S(=O)(=O)N2)C1` (stereo unspecified), the “Percent Effect” value is recorded as 43.45%.

For the compound `O=C(Nc1ccnc(OC2CCOC2)c1)c1ccc(F)cc1Cl` (stereo unspecified), the “Percent Effect” value is listed as 1.296%.

For `CCC1CNCc2cc3c(C)ccc(C)c3nc2O1` (stereo unspecified), the “Percent Effect” value is listed as 61.63%.

Turning to `O=C(c1sccc1Cl)N1CCC(Cn2cc(CO)nn2)CC1`, the “Percent Effect” value is recorded as 28.9%. With `CC(C)C(=O)Nc1cccc(OCC(=O)NCc2ccccc2F)c1`, the “Percent Effect” value is recorded as 6.908%.

Take `CCOC(=O)N1CCNC(c2cccs2)C1` (stereo unspecified): the “Percent Effect” value is -4.593%. With `Fc1cccc(-c2cccc(N3CCC(NC4CCCOC4)CC3)c2)c1` (stereo unspecified), the “Percent Effect” value was 23.21%. To `O=C(NCCC1COc2ccccc2O1)c1ccc(-c2cc[nH]n2)nc1` (stereo unspecified) belongs 70.18%. The same measure for `CN(Cc1ncc[nH]1)c1nc(-c2ccccn2)nc2c1CCNCC2`: 56.27%; for `Cc1ccccc1CN1CCCN(C(=O)c2ccn(C)c(=O)c2)CC1`: -39.51%. With `Cn1cc(S(=O)(=O)NCC(C)(O)c2ccsc2)cn1` (stereo unspecified), the “Percent Effect” value came to -58.46%. The same measure for `CCCOc1cc(F)ccc1NC(=O)NCc1noc(C)n1`: 7.548%. In the case of `Cc1cc(C2CCCN2CCCc2nc3ccccc3o2)on1` (stereo unspecified), the “Percent Effect” value was determined as 56.86%.

`Cc1c(CN2CCOCC2)c(O)n(CCO)c(=O)c1C#N`: the “Percent Effect” value came to -84.89%. To `CCn1nnc(NCc2ccc(-c3ccc(Br)cc3)o2)n1` belongs 69.94%; to `CC(C)CN1C(=O)C2(CCN(Cc3nccs3)C2)c2ccccc21.O=C(O)C(F)(F)F` (stereo unspecified), 25.63%; to `Cc1nnc(NC(=O)c2cc(S(=O)(=O)N3CCSCC3)c[nH]2)s1`, -1.205%.

`NCCc1n[nH]c(=O)n1-c1cccc(Cl)c1Cl`: the “Percent Effect” value is -33.73%.

With `CCc1nccn1C1CCCN(C(=O)c2cn3c(C)cccc3n2)C1` (stereo unspecified), the “Percent Effect” value turned out to be 3.072%. `Cc1cc(C(=O)N(CC(F)(F)F)C2CCOCC2)c(C)o1`: the “Percent Effect” value was 51.1%.

With `Cc1cc(N2CCC(CO)(CC3CCCCO3)CC2)nc2ccccc12` (stereo unspecified), the “Percent Effect” value is on record as -1.855%. The same measure for `CC(=O)NCC1CCN(c2ccnc3ccc(Br)cc23)CC1`: 9.267%. Take `O=C(O)C(F)(F)F.O=C(c1cocn1)N1C[C@H]2CCC[C@@]2(COc2ccccn2)C1`: the “Percent Effect” value worked out at 78.33%. To `Cc1c(C(=O)NC2CCCOC2)nnn1-c1ccccc1` (stereo unspecified) belongs -4.644%; to `Cn1c(=O)c2c(c3ccccc31)OC(C)(C)CC2`, 17.08%; to `O=C(Nc1cccnc1-n1cc(Br)cn1)C1CCCC1`, -1.816%.

With `CCc1nc(CN(C)C(=O)c2cc(CN(CC)CC)c(CC)o2)no1`, the “Percent Effect” value worked out at 11.36%. The same measure for `O=C(Nc1ccccc1)c1ccc(NCc2ccncc2)nn1`: 71.71%. The same measure for `CN(Cc1ccco1)C(=O)Nc1cc(C(F)(F)F)c[nH]c1=O`: -17.34%. To `Cc1ccccc1CN1CCCC1c1cccc(Nc2nccs2)n1` (stereo unspecified) belongs 44.82%; to `Cc1cccc(C(=O)NCCNS(=O)(=O)c2cccs2)c1C`, 27.49%; to `CSCCC1c2nc[nH]c2CCN1Cc1cc(Cl)ccc1O` (stereo unspecified), 102.1%. Take `CC(C)Cn1ccnc1CNC(=O)N1CCCC1CN1CCOCC1` (stereo unspecified): the “Percent Effect” value was 7.761%. To `CC(C)n1nccc1CN1Cc2nccn2CC1c1ccccc1` (stereo unspecified) belongs 55.64%. To `CC(C)CCC(=O)Nc1ccc2oc(=O)n(CCN(C)C)c2c1` belongs -39.6%; to `CCS(=O)(=O)N1CCc2ccc(NC(=O)Nc3cccc(C)c3)cc21`, 35.62%; to `CNC(=O)c1cn2cc(-c3ccccc3Cl)n(CC3CC3)c(=O)c2n1`, 16.32%. To `O=C(NC1CCN(CC2CCCC2)C1)N1CCC(OCC2CC2)CC1` (stereo unspecified) belongs 51.36%; to `Cc1cnn(CC2CCCN2Cc2coc(-c3cccc(F)c3)n2)c1` (stereo unspecified), 42.46%.

For `Cc1cc(NC(=O)c2ccc(N3CCOCC3)cc2)[nH]n1`, the “Percent Effect” value was found to be 29.03%. The same measure for `COCc1noc(CN2C[C@H](NS(C)(=O)=O)[C@@H](C3CC3)C2)n1`: 15.5%. To `Cc1ncc(C(=O)N2CC(C(=O)N3CCOCC3)C2)c(C)n1` belongs -7.514%; to `CCn1cncc1CNc1ccc(-c2nc(CC(C)C)no2)cn1`, 11.21%. With `CN1[C@@H](C(=O)NCC2CC2)C[C@@H]2CN(Cc3ccco3)C[C@@H]21`, the “Percent Effect” value was found to be 11.69%.
